DT40 TDP1 CPT: DT40-hTDP1 cell growth loss with CPT; chicken DT40 Tdp1-/-;hTDP1 cells + 20 nM CPT, ATP luminescence, 48 h; Potency, µM (highest dose often 46.2 µM), most hits filed as inhibitors; actives 12% (n = 420,000); further: nearly all actives have a fitted effect of over 55% in size
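Chicken DT40 Tdp1-/- cells complemented with human TDP1, 400 cells/well, exposed to compounds plus 20 nM camptothecin for at least 48 h at 37 C; viability read as ATP content by CellTiter-Glo luminescence.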
TDP1 inh: blocks human tyrosyl-DNA phosphodiesterase 1; Potency, µM (top dose mostly 130 µM), most hits filed as inhibitors; recombinant TDP1, AlphaScreen DNA substrate cleavage; Q9NUW8; AID 485290; actives 0.28% (n = 350,000); further: nearly all actives have a fitted effect of over 40% in size
Target sequence (Q9NUW8 whole entry, looked up): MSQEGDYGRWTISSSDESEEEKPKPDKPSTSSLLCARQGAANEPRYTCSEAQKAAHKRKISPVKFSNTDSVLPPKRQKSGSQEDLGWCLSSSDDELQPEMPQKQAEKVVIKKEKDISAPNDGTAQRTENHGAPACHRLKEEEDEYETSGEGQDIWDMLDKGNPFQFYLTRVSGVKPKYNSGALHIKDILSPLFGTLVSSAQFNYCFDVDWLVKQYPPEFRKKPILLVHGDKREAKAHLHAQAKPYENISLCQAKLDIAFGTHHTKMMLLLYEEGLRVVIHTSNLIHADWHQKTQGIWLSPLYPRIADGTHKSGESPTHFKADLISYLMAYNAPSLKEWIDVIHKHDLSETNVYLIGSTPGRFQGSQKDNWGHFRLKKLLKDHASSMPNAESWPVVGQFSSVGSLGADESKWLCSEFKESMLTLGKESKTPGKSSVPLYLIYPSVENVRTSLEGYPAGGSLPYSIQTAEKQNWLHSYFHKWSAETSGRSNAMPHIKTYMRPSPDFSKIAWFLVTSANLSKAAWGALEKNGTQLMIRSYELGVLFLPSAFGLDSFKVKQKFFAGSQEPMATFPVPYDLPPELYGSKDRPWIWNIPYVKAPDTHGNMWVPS
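Compounds were preincubated with Tdp1 (1 nM final) for 15 min at room temperature before substrate (15 nM final) started a 5 min reaction; beads (10 ug/ml final) were then added for 10 min before AlphaScreen detection.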
RORgamma inh: ROR gamma (mouse) transcription inhibition | Potency, µM (titrated, usually from 53.6 µM), most hits filed as inhibitors | P51450 | Drosophila S2 Gal4-RORgamma UAS-luciferase reporter, 20 h | AID 2551 | actives 5.4% (n = 310,000); further: nearly all actives have a fitted effect of over 60% in size
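A Gal4/UAS one-hybrid system in insect cells: metallothionein-promoter Gal4–ROR gamma fusion plus Photinus luciferase reporter. Copper sulfate 700 uM final, 20 hr ambient incubation, luminescent detection after 10 min with reagent.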
VP16 counter: counter-screen for ROR gamma inhibitors: Gal4-VP16 reporter; Drosophila S2 Gal4-VP16 UAS-luciferase, luminescence, 20 h; Potency, µM (titrated, usually from 53.6 µM), hits mostly inhibitors; actives 3.5% (n = 310,000);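 further: Gal4-VP16 expression switched on by copper sulfate through the metallothionein promoter; nearly all actives have a fitted effect of over 50% in size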
TDP1 cell noCPT: qHTS for Inhibitors of human tyrosyl-DNA phosphodiesterase 1 (TDP1): qHTS in cells in absence of CPT. DT40 Tdp1-/- hTDP1 cells, no CPT, ATP luminescence, 48 h. Potency, µM (doses to about 46.2 µM), hits mostly inhibitors. actives 15% (n = 420,000); further: nearly all actives have a fitted effect of over 55% in size
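No-CPT arm: Tdp1-/-;hTDP1 DT40 cells (400/well) plus compounds, incubated ≥48 hr at 37 °C. Readout CellTiter-Glo luminescence.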
Of the large screens only hits and unclear results are named; the others gave an inactive call; ! = a repeat was not active. Rows were chosen to be rich in hits. Some 19% of all compounds tested hit in one or more screens of this group. The call rests on the fitted dose curve; in most records, active means well fitted curve in the direction sought with a large enough effect; inconclusive means small, poorly fitted or top-dose-only effect, or another doubt; inactive means no such curve, though single readings can be large; an effect the other way counts as inactive or inconclusive.

ClCCn1cnc2c(SCc3ccccc3)ncnc21	DT40 TDP1 CPT inconclusive, TDP1 cell noCPT 1.84µM (no result: TDP1 inh, RORgamma inh, VP16 counter)
CC(=O)Nc1ccc(NC(=O)c2ccc(Cn3cc(Cl)cn3)cc2)cc1	none
CCOc1ccc(NC(=O)CN2C(=O)S/C(=C/c3cccn3C)C2=O)cc1	none
CCOc1ccc(CN(C)C(C)C(=O)NCc2ccccc2)cc1 (configuration not stated)	DT40 TDP1 CPT inconclusive, TDP1 cell noCPT inconclusive (no result: TDP1 inh)
CCN(CC)C(=O)N1CCN(C)CC1	DT40 TDP1 CPT 1µM!, TDP1 cell noCPT inconclusive
CCCN1Cc2cccc(C(=O)NC(CC(=O)OCC)c3ccc(OC(C)C)cc3)c2C1=O (configuration not stated)	DT40 TDP1 CPT inconclusive, TDP1 cell noCPT 20.6µM
O=C(COc1ccc(-c2ccccc2)cc1)N/N=C/c1ccccc1Br	TDP1 cell noCPT inconclusive
CCCCNc1sc(S(=O)(=O)CC)nc1S(=O)(=O)c1ccc(C)cc1	DT40 TDP1 CPT inconclusive, TDP1 cell noCPT 23µM (no result: RORgamma inh, VP16 counter)
CCc1ccc(Nc2nc3ccccc3c3nnc(C)n23)cc1	DT40 TDP1 CPT 8.2µM, TDP1 cell noCPT 10µM (no result: RORgamma inh, VP16 counter)
O=C(CCC(=O)Nc1ccccc1Cl)N/N=C1\CCCc2ccccc21	none
CCN(C(=O)CSc1nnc(-c2ccco2)n1CC)c1c(N)n(Cc2ccccc2)c(=O)[nH]c1=O	none (no result: RORgamma inh, VP16 counter)
COc1ccc([C@H]2CC(=O)C=C(c3ccccc3)C2)cc1	TDP1 cell noCPT inconclusive (no result: RORgamma inh, VP16 counter)
COc1ccc2sc(-c3ccccc3OC)c(-c3ccc(O)cc3)c2c1	DT40 TDP1 CPT inconclusive, TDP1 cell noCPT inconclusive (no result: RORgamma inh, VP16 counter)
CCC(C)Sc1ccc([C@H]2N[C@@](Cc3ccccc3)(C(=O)OC)[C@H]3C(=O)N(CC)C(=O)[C@@H]23)cc1OC (some centres not stated)	DT40 TDP1 CPT inconclusive, TDP1 cell noCPT 21µM (no result: RORgamma inh, VP16 counter)
CCCOc1ccc(CSc2ncn[nH]2)cc1	DT40 TDP1 CPT 4.6µM, TDP1 cell noCPT 5.8µM
Cc1cc([N+](=O)[O-])nn1CCCC(=O)Nc1ccc2c(c1)OCO2	none
Cc1ccc(S(=O)(=O)N2C[C@@H]3[C@H]4CC[C@H](C4)[C@@H]3[C@@H](C)[C@H]2c2ccn(Cc3ccccc3)c2)cc1	DT40 TDP1 CPT 29.1µM (no result: RORgamma inh, VP16 counter)
CCOc1cc(C(=S)N2CCOCC2)cc(Br)c1OS(=O)(=O)c1ccccc1	DT40 TDP1 CPT inconclusive, TDP1 cell noCPT 23.1µM (no result: TDP1 inh)
CC1(C)N=c2ccc([N+](=O)[O-])c(N)c2=[N+]1[O-]	DT40 TDP1 CPT 15µM, TDP1 cell noCPT 21µM (no result: TDP1 inh)
COC(=O)c1sccc1NC(=O)c1ccccc1Br	none (no result: TDP1 inh, RORgamma inh, VP16 counter)
Cc1csc(NC(=O)C2CCCCC2C(=O)O)n1 (configuration not stated)	none
Clc1nc2ccccc2nc1-c1ccccc1	none
CCC(=O)N1c2ccc(S(=O)(=O)CCC(=O)NC3CCCC3)cc2CC1C (configuration not stated)	none
CCOC(=O)C1=CCN(S(=O)(=O)c2ccc(C)cc2)C1c1ccc(CC)cc1 (configuration not stated)	DT40 TDP1 CPT inconclusive, TDP1 cell noCPT 18µM (no result: TDP1 inh, RORgamma inh, VP16 counter)
CCC(Cc1ccccc1)NS(=O)(=O)c1csc(C(N)=O)c1 (configuration not stated)	none
Cc1ccc(S(=O)(=O)Nc2c(C)cc([N+](=O)[O-])cc2C)cc1	TDP1 cell noCPT inconclusive (no result: TDP1 inh, RORgamma inh, VP16 counter)
COc1ccc2c(c1)[C@H]1[C@H](CO2)[C@H](c2ccccc2)[C@]2(C)C(=O)Nc3cc(F)ccc3C(=O)N12	DT40 TDP1 CPT inconclusive, TDP1 cell noCPT 18.4µM (no result: RORgamma inh, VP16 counter)
COc1ccc(/C=C2\C(=O)NC(=S)N2C(=O)c2ccc(C)cc2)cc1	DT40 TDP1 CPT inconclusive, TDP1 inh inconclusive, RORgamma inh 22µM, VP16 counter inconclusive, TDP1 cell noCPT 15µM
Cc1ccc(NCC(=O)N2CCN(S(=O)(=O)c3ccccc3)CC2)cc1F	none (no result: RORgamma inh, VP16 counter)
CCOC(=O)C1=C(CS(=O)(=O)c2ccc(Br)cc2)NC(=O)NC1c1ccccc1 (configuration not stated)	DT40 TDP1 CPT 20.6µM, TDP1 cell noCPT inconclusive (no result: RORgamma inh, VP16 counter)
CCOC(=O)[C@@H]1[C@H]2COc3ccccc3[C@@H]2N2C(=O)N(c3ccc(Cl)cc3)C(=O)[C@@]12C	RORgamma inh inconclusive (no result: TDP1 inh)
COc1ccc(CNC(=O)c2cnn(-c3ccc(C)cc3)c2C2CCN(C(=O)OC(C)(C)C)CC2)cc1	DT40 TDP1 CPT 9.2µM, TDP1 cell noCPT 20.6µM (no result: RORgamma inh, VP16 counter)
Cc1cccc(N=C2NC(=O)/C(=C/c3cccs3)S2)c1	RORgamma inh inconclusive, VP16 counter 13µM, TDP1 cell noCPT inconclusive
O=C(CNC(=O)c1ccncc1)N/N=C/c1cc(Br)ccc1O	none
COC(=O)C1=C(C)NC(C)=C(C(=O)OC)C1C(=O)OCC(=O)N1c2ccccc2CC1C (configuration not stated)	DT40 TDP1 CPT inconclusive
Cc1cc(OCC(=O)NC(Cc2ccc(Cl)cc2)C(=O)O)c2c(C)cc(=O)oc2c1 (configuration not stated)	none (no result: TDP1 inh)
CCOc1cc(C(=S)N2CCOCC2)ccc1OS(=O)(=O)c1ccc(C)cc1	TDP1 cell noCPT inconclusive
CC(C)(C)OC(=O)N1CCC(c2c(C(=O)NCc3ccco3)cnn2-c2ccc(F)cc2F)CC1	DT40 TDP1 CPT 23.1µM, TDP1 cell noCPT inconclusive (no result: RORgamma inh, VP16 counter)
COc1cc(NC(=O)CCCN2C(=O)CCn3nc(-c4cn(C)c5ccccc45)cc32)cc(OC)c1	DT40 TDP1 CPT inconclusive, TDP1 cell noCPT 18µM (no result: RORgamma inh, VP16 counter)
CC(=O)Nc1ccc(CNc2nc(NC(C)C)nc3ccsc23)cc1	none (no result: TDP1 inh, RORgamma inh, VP16 counter)
CCn1c(=N)n(CC(O)COc2ccc(C)cc2)c2ccccc21 (configuration not stated)	DT40 TDP1 CPT 11.6µM, TDP1 cell noCPT 16.4µM
Cc1cc2c(NCCc3ccccc3)ncnc2s1	DT40 TDP1 CPT 1.64µM, TDP1 cell noCPT 1.03µM (no result: RORgamma inh, VP16 counter)
N/C(CS(=O)(=O)c1ccccn1)=N\OC(=O)c1ccc(Cl)cc1	none
CCOCCn1c(CN2CCN(c3ccccc3)CC2)nc2c1c(=O)n(C)c(=O)n2C	DT40 TDP1 CPT 16µM, TDP1 cell noCPT 16µM (no result: TDP1 inh, RORgamma inh, VP16 counter)
CCOc1ccc(CCNc2nc3ccc(C)cc3n3cnnc23)cc1OCC	DT40 TDP1 CPT inconclusive, TDP1 cell noCPT 16µM (no result: TDP1 inh)
O=C(CNC(=O)c1ccccc1Br)N/N=C/c1cccs1	none (no result: TDP1 inh)
COCCNC(=S)N1CCC(C(=O)c2ccc(C)cc2)CC1	DT40 TDP1 CPT inconclusive, TDP1 cell noCPT inconclusive (no result: TDP1 inh)
Cc1cccc(N(C)c2ncnc3onc(-c4ccc(F)cc4)c23)c1C	DT40 TDP1 CPT inconclusive, TDP1 cell noCPT 16.4µM (no result: TDP1 inh)
Clc1ccc(-c2nn3c(-c4ccccc4)nnc3s2)cc1	DT40 TDP1 CPT inconclusive
Cc1nc2ccccc2n1CC(O)COc1ccc(C(=O)O)cc1 (configuration not stated)	none (no result: TDP1 inh, RORgamma inh, VP16 counter)
